In PubChem BioAssay (EPA / NIEHS):
Calls of active or inactive are those of the source. Rule for the calls: active = hit-call score of the fitted dose curve at least 0.9, where 1 is the maximum; inactive = score below 0.9.

Experiments:
[1] = biological target: Transcription factor E2F1 (Homo sapiens) (UniProt Q01094); experiment: ATG_E2F_CIS: Attagene CIS-FACTORIAL HepG2 Assay for human E2F Transcription Factor 1 (AID 2282935); conditions: HepG2 Attagene cis-reporter, E2F reporter RNA transcripts; actives raise or lower the signal
Procedure, shortened: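 Measures reporter transcript levels via RT-PCR with capillary electrophoresis detection in HepG2 cells harboring cis-regulated reporter units; 24 h post-dose; bidirectional curve fitting with DMSO as baseline.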

[2] = ATG_M_61_CIS: Attagene CIS-FACTORIAL HepG2 Assay for M61 Transcription Factor (Internal Marker) (AID 2282937); conditions: HepG2 Attagene CIS-FACTORIAL M61 internal marker reporter; actives raise or lower the signal
Procedure, shortened: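 HepG2 cells transiently transfected with multiplexed cis-promoter reporter units reporting endogenous transcription factor activity, measured 24 h after dosing. Reporter mRNA quantified by RT-PCR and capillary electrophoresis; bidirectional fit against DMSO baseline.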

[3] = ATG_EGR_CIS: Attagene CIS-FACTORIAL HepG2 Assay for human Early Growth Response 1 (EGR1) (AID 2282938); conditions: HepG2 Attagene CIS-FACTORIAL EGR reporter mRNA; actives raise or lower the signal
Procedure, shortened: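 HepG2 cells transiently transfected with cis-element-driven multiplexed reporter units, dosed for 24 h. EGR1-element reporter mRNA quantified by RT-PCR, 6-FAM labelling, HpaI digestion and capillary electrophoresis; bidirectional fit versus DMSO.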

[4] = ATG_M_19_CIS: Attagene CIS-FACTORIAL HepG2 Assay for M19 Transcription Factor (Internal Marker) (AID 2282939); conditions: HepG2 Attagene CIS-FACTORIAL M19 internal marker reporter; actives raise or lower the signal
Procedure, shortened: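 Signals come from fluorescence of labelled reporter-specific PCR fragments resolved by capillary electrophoresis, following 24 h treatment of HepG2 cells transfected with cis-promoter reporter units; activity was fitted in both directions relative to DMSO.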

[5] = ATG_ERE_CIS: Attagene CIS-FACTORIAL HepG2 Assay for Estrogen Response Element (ERE) (AID 2282940); conditions: HepG2 ERE cis-reporter, Attagene RNA transcript; actives raise or lower the signal
Procedure, shortened: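 Fluorescence of capillary-separated, FAM-labelled reporter cDNA fragments indicates reporter mRNA levels in HepG2 cells exposed to chemicals for 24 h. Transient transfection with cis-regulated units; data fitted in both directions against DMSO.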

[6] = ATG_Ets_CIS: Attagene CIS-FACTORIAL HepG2 Assay for human Erythroblast Transformation Specific (ETS) (AID 2282941); conditions: HepG2 ETS cis-reporter transcription, actives raise or lower the signal
Procedure, shortened: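 HepG2 cells transiently transfected with cis-promoter reporter transcription units were dosed for 24 h; reporter mRNA was measured by RT-PCR, 6-FAM primer extension, HpaI digestion and capillary electrophoresis, with bidirectional fitting against DMSO baseline.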

[7] = biological target: Hepatocyte nuclear factor 3-beta (Homo sapiens) (UniProt Q9Y261); experiment: ATG_FoxA2_CIS: Attagene CIS-FACTORIAL HepG2 Assay for human Forkhead box A2 (FOXA2) (AID 2282942); conditions: HepG2 cis-reporter transcription factor activity, 24 h; actives raise or lower the signal
Procedure, shortened: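 HepG2 transiently transfected with a multiplexed cis-promoter reporter library read endogenous FOXA2 activity. After 24 h compound exposure, reporter mRNA was quantified by RT-PCR, HpaI digestion and capillary electrophoresis. Bidirectional fit against DMSO.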

[8] = ATG_FoxO_CIS: Attagene CIS-FACTORIAL HepG2 Assay for human Forkhead box O (FoxO) (AID 2282943); conditions: HepG2 Attagene cis-reporter, FoxO element, mRNA; actives raise or lower the signal
Procedure, shortened: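 HepG2 cells transiently transfected with cis-element-driven reporter units report endogenous FoxO activity. After 24 h chemical exposure, reporter mRNA quantified by RT-PCR, fluorescent labeling, HpaI digestion and capillary electrophoresis; bidirectional fit versus DMSO.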

[9] = ATG_GLI_CIS: Attagene CIS-FACTORIAL HepG2 Assay for human Zinc Finger Protein GLI1 (AID 2282945); conditions: HepG2, Attagene cis-factorial reporter mRNA, GLI element; actives raise or lower the signal
Procedure, shortened: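 Transiently transfected HepG2 cells report endogenous transcription factor activity via cis-element-driven reporter units. After 24 h compound exposure, reporter mRNA was measured by RT-PCR with capillary electrophoresis; bidirectional fitting against DMSO baseline.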

[10] = biological target: Bile acid receptor (Homo sapiens) (UniProt Q96RI1); experiment: ATG_IR1_CIS: Attagene CIS-FACTORIAL HepG2 Assay for human Nuclear Receptor Subfamily 1 Group H Member 4 (NR1H4), IR1 submotif (AID 2282946); conditions: IR1 reporter transcription, actives raise or lower the signal
Procedure, shortened: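 HepG2 cells transiently transfected with multiple cis-promoter-driven reporter units to measure endogenous transcription factor activity; 24 h exposure. Reporter mRNA read by RT-PCR, FAM labelling, HpaI digestion and capillary electrophoresis. Bidirectional fit versus DMSO.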

[11] = ATG_GRE_CIS: Attagene CIS-FACTORIAL HepG2 Assay for human Glucocorticoid Response Elements (GRE) (AID 2282947); conditions: HepG2 GRE cis-reporter, Attagene multiplex mRNA; actives raise or lower the signal
Procedure, shortened: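 Endogenous transcription factor activity is read through cis-element reporter constructs transiently transfected into HepG2 cells. After 24 h treatment, labelled RT-PCR products are resolved by capillary electrophoresis; DMSO sets baseline for bidirectional curve fitting.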

[12] = ATG_M_32_CIS: Attagene CIS-FACTORIAL HepG2 Assay for M32 Transcription Factor (Internal Marker) (AID 2282949); conditions: HepG2 Attagene cis-factorial M32 reporter, mRNA; actives raise or lower the signal;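 note: background control marker of the multiplexed CIS panel rather than a real target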
Procedure, shortened: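 Following 24 h chemical exposure of HepG2 cells transiently expressing cis-promoter reporter constructs, reporter transcript levels were determined by RT-PCR with fluorescent labelling and capillary electrophoresis, then fitted bidirectionally against DMSO.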

[13] = ATG_M_06_CIS: Attagene CIS-FACTORIAL HepG2 Assay for M06 Transcription Factor (Internal Marker) (AID 2282950); conditions: HepG2 Attagene CIS-FACTORIAL M06 internal marker reporter; actives raise or lower the signal
Procedure, shortened: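 HepG2 liver cells, 24 h exposure. Reporter transcripts from transfected cis-element constructs quantified by RT-PCR/capillary electrophoresis fluorescence. Bidirectional curve fit against DMSO.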

[14] = biological target: Hypoxia-inducible factor 1-alpha (Homo sapiens) (UniProt Q16665); experiment: ATG_HIF1a_CIS: Attagene CIS-FACTORIAL HepG2 Assay for human Hypoxia Inducible Factor 1 (HIF1A) (AID 2282951); conditions: HepG2 Attagene cis-factorial HIF1a reporter transcription; actives raise or lower the signal
Procedure, shortened: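 HepG2 cells transiently transfected with multiple cis-regulated reporter transcription units measure endogenous transcription factor activity. After 24 h exposure, reporter mRNA is quantified by RT-PCR with 6-FAM labelling, HpaI digestion and capillary electrophoresis. Bidirectional fitting against DMSO.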

[15] = biological target: Hepatocyte nuclear factor 6 (Homo sapiens) (UniProt Q9UBC0); experiment: ATG_HNF6_CIS: Attagene CIS-FACTORIAL HepG2 Assay for human Hepatocyte Nuclear Factor 6 (HNF6) (AID 2282952); conditions: HepG2 Attagene cis-factorial HNF6 reporter transcription; actives raise or lower the signal
Procedure, shortened: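 Transiently transfected HepG2 cells expressing cis-regulated reporter transcription units were exposed to chemical for 24 h in a 24-well format. Reporter transcript abundance was determined by fluorescence capillary electrophoresis.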

[16] = biological target: Heat shock factor protein 1 (Homo sapiens) (UniProt Q00613); experiment: ATG_HSE_CIS: Attagene CIS-FACTORIAL HepG2 Assay for human Heat Shock Transcription Factor 1 (HSE) (AID 2282953); conditions: HepG2 HSE cis-reporter, Attagene RNA transcription; actives raise or lower the signal
Procedure, shortened: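 Endogenous transcription factor activity captured via cis-promoter reporter units transfected into HepG2; treatment lasted 24 h. Fluorescence intensity of reporter fragments analysed with bidirectional curve fitting, DMSO baseline.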

[17] = ATG_MRE_CIS: Attagene CIS-FACTORIAL HepG2 Assay for human Metal Responsive Element (MRE) (AID 2282954); conditions: HepG2 MRE cis-reporter transcription, Attagene multiplex; actives raise or lower the signal
Procedure, shortened: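 Fluorescent reporter fragments separated by capillary electrophoresis give mRNA induction for the MRE unit after 24 h treatment of transfected HepG2 cells. Endogenous transcription-factor activity is read; DMSO serves as negative control and baseline.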

[18] = ATG_GATA_CIS: Attagene CIS-FACTORIAL HepG2 Assay for human GATA Binding Protein (AID 2282944); conditions: HepG2 GATA cis-element reporter, Attagene multiplex mRNA; actives raise or lower the signal
Procedure, shortened: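 After transfecting HepG2 cells with multiple cis-regulated reporter units, chemicals are dosed for 24 h; isolated RNA undergoes RT-PCR and fluorescent labeling before capillary electrophoresis, with activity expressed against DMSO.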

[19] = ATG_ISRE_CIS: Attagene CIS-FACTORIAL HepG2 Assay for human Interferon Regulatory Factor 1 (IRF1) binding to an Interferon-Stimulated Response Element (ISRE) (AID 2282948); conditions: HepG2 ISRE cis-reporter (Attagene), mRNA transcription readout; actives raise or lower the signal
Procedure, shortened: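 HepG2 cells transiently transfected with multiplexed cis-promoter reporter units; after 24 h compound exposure, reporter mRNA quantified by RT-PCR, FAM labelling, HpaI digestion and capillary electrophoresis. Bidirectional fit versus DMSO baseline.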

Chain of Hypoxia-inducible factor 1-alpha (Homo sapiens) (Q16665 whole entry, looked up): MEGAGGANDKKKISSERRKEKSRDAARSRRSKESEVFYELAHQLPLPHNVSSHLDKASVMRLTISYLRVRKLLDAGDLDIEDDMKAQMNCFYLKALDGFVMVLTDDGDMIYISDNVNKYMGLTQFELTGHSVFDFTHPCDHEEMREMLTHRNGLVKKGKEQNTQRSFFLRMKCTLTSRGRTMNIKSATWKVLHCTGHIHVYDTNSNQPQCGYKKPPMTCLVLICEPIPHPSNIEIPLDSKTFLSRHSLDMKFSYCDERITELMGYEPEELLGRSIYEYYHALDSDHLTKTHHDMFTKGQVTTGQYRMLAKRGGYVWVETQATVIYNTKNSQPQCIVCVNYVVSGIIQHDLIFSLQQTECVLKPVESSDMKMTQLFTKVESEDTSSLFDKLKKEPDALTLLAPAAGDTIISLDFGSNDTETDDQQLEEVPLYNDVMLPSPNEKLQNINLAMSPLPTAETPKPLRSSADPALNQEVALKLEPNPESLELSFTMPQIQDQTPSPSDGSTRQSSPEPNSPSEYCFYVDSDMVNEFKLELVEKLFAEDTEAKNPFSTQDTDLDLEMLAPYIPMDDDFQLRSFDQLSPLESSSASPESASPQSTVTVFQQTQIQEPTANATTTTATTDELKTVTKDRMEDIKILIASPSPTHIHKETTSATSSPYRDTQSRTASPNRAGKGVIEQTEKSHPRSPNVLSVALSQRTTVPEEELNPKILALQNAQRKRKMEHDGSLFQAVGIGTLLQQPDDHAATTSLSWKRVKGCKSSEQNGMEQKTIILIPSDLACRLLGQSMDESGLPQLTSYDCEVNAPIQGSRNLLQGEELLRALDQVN
Chain of Hepatocyte nuclear factor 3-beta (Homo sapiens) (Q9Y261 whole entry, looked up): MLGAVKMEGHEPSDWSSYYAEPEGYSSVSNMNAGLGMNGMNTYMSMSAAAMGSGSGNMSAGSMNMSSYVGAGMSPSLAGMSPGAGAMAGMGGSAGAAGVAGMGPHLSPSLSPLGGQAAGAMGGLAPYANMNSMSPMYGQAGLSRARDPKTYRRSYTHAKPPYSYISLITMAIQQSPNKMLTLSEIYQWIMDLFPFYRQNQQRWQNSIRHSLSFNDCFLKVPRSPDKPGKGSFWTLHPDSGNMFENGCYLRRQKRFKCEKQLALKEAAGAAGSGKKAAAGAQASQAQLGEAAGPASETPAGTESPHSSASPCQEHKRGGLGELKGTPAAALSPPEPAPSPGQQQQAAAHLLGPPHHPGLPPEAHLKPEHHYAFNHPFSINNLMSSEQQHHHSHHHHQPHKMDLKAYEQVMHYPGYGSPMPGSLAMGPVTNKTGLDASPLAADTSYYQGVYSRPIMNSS
Chain of Hepatocyte nuclear factor 6 (Homo sapiens) (Q9UBC0 whole entry, looked up): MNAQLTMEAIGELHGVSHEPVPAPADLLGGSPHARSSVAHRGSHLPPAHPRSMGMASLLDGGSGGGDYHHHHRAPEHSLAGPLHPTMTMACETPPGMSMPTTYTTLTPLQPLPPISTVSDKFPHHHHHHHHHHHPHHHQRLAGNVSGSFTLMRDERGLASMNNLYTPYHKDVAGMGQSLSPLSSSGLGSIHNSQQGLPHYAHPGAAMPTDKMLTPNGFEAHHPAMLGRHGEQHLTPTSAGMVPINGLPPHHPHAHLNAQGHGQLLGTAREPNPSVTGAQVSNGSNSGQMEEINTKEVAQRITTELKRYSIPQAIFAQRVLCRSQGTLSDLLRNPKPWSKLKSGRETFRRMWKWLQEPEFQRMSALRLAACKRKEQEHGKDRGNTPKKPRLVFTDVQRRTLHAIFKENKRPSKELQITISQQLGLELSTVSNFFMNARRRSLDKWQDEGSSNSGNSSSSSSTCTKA
Chain of Heat shock factor protein 1 (Homo sapiens) (Q00613 whole entry, looked up, the tested form may be a part): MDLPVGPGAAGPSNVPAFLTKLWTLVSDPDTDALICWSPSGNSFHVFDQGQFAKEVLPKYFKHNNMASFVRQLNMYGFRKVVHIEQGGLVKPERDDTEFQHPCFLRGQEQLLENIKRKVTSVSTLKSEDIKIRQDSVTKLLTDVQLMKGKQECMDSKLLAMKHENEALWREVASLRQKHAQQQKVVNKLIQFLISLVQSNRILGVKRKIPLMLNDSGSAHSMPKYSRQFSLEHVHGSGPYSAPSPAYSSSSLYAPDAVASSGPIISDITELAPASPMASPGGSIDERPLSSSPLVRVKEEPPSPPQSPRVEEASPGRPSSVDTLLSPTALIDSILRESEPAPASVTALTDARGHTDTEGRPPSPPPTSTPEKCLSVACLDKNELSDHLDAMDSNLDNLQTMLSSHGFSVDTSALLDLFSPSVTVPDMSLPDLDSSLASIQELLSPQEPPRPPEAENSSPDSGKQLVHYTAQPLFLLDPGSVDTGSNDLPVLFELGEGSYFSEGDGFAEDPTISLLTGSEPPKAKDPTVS
Chain of Transcription factor E2F1 (Homo sapiens) (Q01094 whole entry, looked up): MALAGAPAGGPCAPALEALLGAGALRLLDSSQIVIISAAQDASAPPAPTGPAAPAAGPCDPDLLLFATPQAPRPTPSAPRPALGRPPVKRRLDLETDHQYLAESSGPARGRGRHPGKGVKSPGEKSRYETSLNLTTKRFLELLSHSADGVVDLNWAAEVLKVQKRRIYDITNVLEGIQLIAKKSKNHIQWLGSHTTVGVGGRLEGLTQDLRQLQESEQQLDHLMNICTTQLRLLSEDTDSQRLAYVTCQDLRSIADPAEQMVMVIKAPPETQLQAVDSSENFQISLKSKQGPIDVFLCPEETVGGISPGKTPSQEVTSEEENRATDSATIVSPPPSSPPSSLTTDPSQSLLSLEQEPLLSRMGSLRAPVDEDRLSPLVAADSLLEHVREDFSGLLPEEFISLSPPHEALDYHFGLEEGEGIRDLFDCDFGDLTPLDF
Chain of Bile acid receptor (Homo sapiens) (Q96RI1 whole entry, looked up): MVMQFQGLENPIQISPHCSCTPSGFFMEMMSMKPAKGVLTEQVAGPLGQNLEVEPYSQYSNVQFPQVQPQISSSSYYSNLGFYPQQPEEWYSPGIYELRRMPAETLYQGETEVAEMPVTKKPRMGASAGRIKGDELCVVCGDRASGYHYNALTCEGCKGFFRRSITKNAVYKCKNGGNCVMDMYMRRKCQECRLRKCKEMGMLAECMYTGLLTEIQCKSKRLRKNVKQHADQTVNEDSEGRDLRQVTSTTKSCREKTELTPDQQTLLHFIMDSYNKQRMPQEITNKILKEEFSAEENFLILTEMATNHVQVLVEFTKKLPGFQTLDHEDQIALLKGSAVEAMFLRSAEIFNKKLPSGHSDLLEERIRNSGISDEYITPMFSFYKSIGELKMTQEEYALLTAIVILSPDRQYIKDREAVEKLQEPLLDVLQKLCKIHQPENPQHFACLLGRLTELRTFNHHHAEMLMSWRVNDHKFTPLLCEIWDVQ

SMILES | outcome [1] | outcome [2] | outcome [3] | outcome [4] | outcome [5] | outcome [6] | outcome [7] | outcome [8] | outcome [9] | outcome [10] | outcome [11] | outcome [12] | outcome [13] | outcome [14] | outcome [15] | outcome [16] | outcome [17] | outcome [18] | outcome [19] | AC50 [5]
CC(C)(C)c1cc(CCC(=O)OCCSCCOC(=O)CCc2cc(C(C)(C)C)c(O)c(C(C)(C)C)c2)cc(C(C)(C)C)c1O | inactive | inactive | inactive | inactive | inactive | inactive | inactive | inactive | inactive | inactive | inactive | inactive | inactive | inactive | inactive | inactive | inactive | – | – | –
CC1(C)CC(N)CC(C)(CN)C1 (stereo not given) | inactive | inactive | inactive | inactive | – | inactive | inactive | inactive | inactive | – | inactive | inactive | inactive | inactive | inactive | inactive | inactive | inactive | inactive | –
O=C1OC2(c3ccc(O)cc3Oc3cc(O)ccc32)c2ccccc21 | inactive | inactive | inactive | inactive | – | inactive | inactive | inactive | inactive | inactive | – | inactive | inactive | inactive | inactive | inactive | – | inactive | inactive | –
CC(=O)c1ccc(O)cc1 | inactive | inactive | – | inactive | – | inactive | inactive | inactive | inactive | inactive | inactive | inactive | inactive | inactive | inactive | inactive | – | inactive | – | 26.5 µM (active)
CC1=CC(O)CC(C)(C)C1 (stereo not given) | inactive | inactive | inactive | inactive | inactive | inactive | inactive | inactive | inactive | – | – | inactive | inactive | inactive | inactive | inactive | inactive | inactive | inactive | –
CC(C)Cc1ccc(C(C)C(=O)O)cc1 (stereo not given) | inactive | inactive | inactive | inactive | – | inactive | inactive | inactive | inactive | – | inactive | – | inactive | – | inactive | inactive | inactive | – | inactive | –
CCCc1ccc(N)cc1 | inactive | inactive | – | – | inactive | inactive | inactive | inactive | inactive | – | – | inactive | inactive | inactive | inactive | inactive | inactive | inactive | inactive | –
CC(=O)OC(C)(C)C1CC=C(C)CC1 (stereo not given) | inactive | inactive | inactive | – | – | inactive | inactive | inactive | inactive | – | – | inactive | inactive | inactive | inactive | inactive | inactive | inactive | inactive | 26.1 µM (active)
c1ccc(Sc2ccccc2)cc1 | inactive | inactive | inactive | inactive | – | inactive | inactive | inactive | inactive | – | – | inactive | inactive | inactive | inactive | inactive | inactive | inactive | inactive | 63.5 µM (active)
